Hits are enriched below; roughly 0.5% of the tested compounds scored in any of these assays.
Tat export inh – E. coli Tat transport inhibition | E. coli MC4100 TorA-mCherry Tat export, fluorescence | inhibition, % at 10 µM | 340,000 compounds, 0.036% hits | AID 488895;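 active = mean replicate inhibition at least 50% and at least half of replicates individually reaching 50%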;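 also: exported cargo escapes ClpAP degradation while cytoplasmic cargo is degraded and loses fluorescence; 0% = median of neutral control wells and 100% = median of NaSCN control wells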
E coli growth-1 – bacterial growth inhibition, counter-screen for AddAB inhibitors | E. coli V3065 growth, OD600 absorbance, 18 h | inhibition, % at 11.9 µM | 330,000 compounds, 0.27% hits;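 active = inhibition above the campaign's mean inhibition across all tested compounds plus 3 SD, cut at about 9.9% in these data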;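 also: uninfected addAB+ strain grown without phage in ampicillin broth; 0% = DMSO wells and 100% = ciprofloxacin 0.95 µg/ml wells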
phage Ecoli inh – E. coli growth loss with phage present. inhibition, % at 11.9 µM. growth absorbance. 360,000 compounds, 0.26% hits; in the data active = inhibition above about 11%
E coli growth-2 – E. coli growth inhibition | Escherichia coli growth, OD600, 23 h; hits give low values | 330,000 compounds, 0.21% hits | OD600 absorbance (test concentration not listed) | AID 1053175;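 active = OD600 absorbance below the run mean of sample wells minus 3.6 SD, in any replicate, cut at about 0.56 in these data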
AddAB inh – less growth of phage-infected E. coli with AddAB. inhibition, % at 11.9 µM. 330,000 compounds, 0.29% hits. AID 435030. E. coli expressing H. pylori AddAB, absorbance growth; in the data active = inhibition above about 12%;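 also: 0% = vehicle wells of infected cells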
RecBCD conf – growth loss of phage-infected V66 E. coli, RecBCD confirmation screen | shares compounds with phage Ecoli inh | E. coli V66 + T4 2- phage, growth OD | inhibition, % at 11.9 µM | 890 compounds, 45% hits | AID 651982;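 active = mean inhibition over triplicates exceeding the hit threshold derived in the original primary screen, cut at about 11% in these data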
Ecoli viability – counter-screen for RecBCD inhibitors: inhibitors of bacterial viability; shares compounds with phage Ecoli inh; E. coli viability, absorbance (OD) growth; inhibition, % at 11.9 µM; 890 compounds, 29% hits; in the data active = inhibition above about 20%;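 also: E. coli strain V66 grown with compound alone and no phage infection; 0% = bacteria with DMSO vehicle only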
AddAB counter – growth loss of phage-infected AddAB E. coli, RecBCD counter-screen; shares compounds with phage Ecoli inh; E. coli expressing H. pylori AddAB + T4 phage, OD growth; gene 2 mutant T4, recBCD-deleted host; inhibition, % at 11.9 µM; 890 compounds, 45% hits; AID 651984;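 active = mean inhibition above the solvent-only control wells' mean plus 3 SD, cut at about 22% in these data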;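 also: higher means less bacterial growth from phage killing when AddAB is blocked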
Starred values were filed as active, the others as inactive; / = no result shown.

SMILES	Tat export inh	E coli growth-1	phage Ecoli inh	E coli growth-2	AddAB inh	RecBCD conf	Ecoli viability	AddAB counter
O=C(CNC(=O)c1ccco1)NN=Cc1c[nH]c2ccccc12	/	/	/	0.66	/	/	/	/
CC(=CC=C(C#N)C#N)c1cc(C#N)c(N)o1	/	/	/	0.71	/	/	/	/
O=C(N/N=C/c1ccc(O)cc1O)c1ccc(NC(=O)C2CCCCC2)cc1	-15	29*	23*	/	24*	14*	18	18
COc1ccc(-c2nn(CCC(=O)O)cc2/C=N/NC(N)=S)cc1	6	-2	73*	/	-1	-1	-1	4
O=C1C=C(c2ccc(-c3ccccc3)c(F)c2)CC(c2ccc3c(c2)OCO3)C1 (configuration not stated)	/	/	/	0.77	/	/	/	/
O=c1[nH]cnc2c1ncn2[C@@H]1C[C@@H](O)[C@H](CO)O1	-13	-2	1	0.61	2	/	/	/
Cc1ccc(S(=O)(=O)N2C(c3cccc(C)c3)CC=C(C(=O)O)C2c2ccccc2)cc1 (configuration not stated)	/	/	/	0.69	/	/	/	/
Cc1ccc(NC(=O)CCCSc2nc3ccccc3[nH]2)cc1	-28	14*	12*	0.63	10	8	11	8
O=C(O)COc1ccccc1C(Nc1cccnc1)c1cc(Cl)c2cccnc2c1O (configuration not stated)	11	/	/	0.65	/	/	/	/
CC(=O)N/C(=N/c1nc(C)cc(C)n1)Nc1ccc(Cl)cc1Cl	/	/	/	0.69	/	/	/	/
Cc1ccc(-c2nc3ccc(Cl)cc3c(=O)n2O)cc1	-6	7	11*	0.66	4	5	7	10
Cc1cc(C=Nn2c(COc3ccccc3)nc3ccccc3c2=O)c(O)c([N+](=O)[O-])c1	/	/	/	0.7	/	/	/	/
CC(C)N1CCc2c(sc(NC(=O)c3nc4ccccc4s3)c2C(N)=O)C1	-5	-2	0	0.69	-2	/	/	/
NCC[C@H](O)C(=O)N[C@@H]1C[C@H](N)[C@@H](O[C@H]2O[C@H](CN)[C@@H](O)[C@H](O)[C@H]2O)[C@H](O)[C@H]1O[C@H]1O[C@H](CO)[C@@H](O)[C@H](N)[C@H]1O	126*	/	100*	/	/	100*	100*	101*
O=C1CC(c2nc3ccccc3[nH]2)CN1c1cccc(C(F)(F)F)c1 (configuration not stated)	7	0	27*	0.7	0	2	1	0
Cc1[nH]n(-c2ccc(F)cc2)c(=O)c1C=Nc1sc2c(c1C#N)CCCC2	/	/	/	0.74	/	/	/	/
CCN(CC)CC1CN(N=Cc2ccc([N+](=O)[O-])o2)C(=O)O1 (configuration not stated)	-9	/	39*	0.064*	/	41*	59*	102*
COc1cccc(C2c3c(oc4ccccc4c3=O)C(=O)N2CCCN2CCOCC2)c1 (configuration not stated)	29	2	15*	0.68	2	-2	-2	-6
Nc1nc(N)c2cc(S(=O)(=O)c3cccc(C(F)(F)F)c3)ccc2n1	/	/	24*	/	/	32*	27*	59*
O=S(=O)(Nc1ncccn1)c1ccccc1	-6	-1	3	0.64	0	/	/	/
COc1ccc(-c2oc3ccccc3c(=O)c2OC(C)=O)cc1	-2	12*	11*	0.6	12	7	9	13
CCCCNC(=O)NCC(=O)Nc1ccc(F)c(F)c1	11	-2	1	0.69	-2	/	/	/
S=C(NCc1ccccn1)NN=Cc1ccccn1	0	/	18*	/	/	14*	16	16
Oc1[nH]c2ccccc2c1N=Nc1ccccn1	7	/	1	/	/	/	/	/
CC(=O)Nc1ccc(Sc2ccc([N+](=O)[O-])o2)cc1	-22	/	21*	0.55	/	15*	17	72*
CCNC(=S)Nc1ccc(Cl)c(C(F)(F)F)c1	6	7	12*	0.6	7	4	4	12
CC(=NNc1nc2ccccc2s1)c1ccncn1	1	/	27*	/	/	17*	18	25*
COc1cccc(C(=O)Nc2nnc(-c3ccc(Cl)cc3)o2)c1	-4	-4	-5	0.59	4	/	/	/
Cc1nc2ccccc2c(=O)n1N=Cc1ccccn1	/	/	/	0.69	/	/	/	/
Oc1c(I)cc(I)c2cccnc12	-4	1	23*	0.43*	-1	26*	30*	25*

Bioassay records: PubChem BioAssay, several laboratories
